Data on 22 compounds can be found in paper PMC5540273 (PLoS ONE, 2017).
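Note: KINOMEscan kinase panel screen.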

In this test the test system is SRPK2. The note with it: concentration: 1 μM, replicates: in singlicate; n = 1.
As to `Nc1nc(-c2nccs2)c(-c2ccnc3ccccc23)s1` [GW693542], the “%Inh” value is reported as 0%.

For the compound `Cn1cncc1-c1ccc2ncnc(Nc3ccc(OCc4ccccc4)cc3)c2c1` [GW320571], the “%Inh” value is reported as 0%.

`Cc1cccc(-c2nc(Nc3ccc4[nH]ncc4c3)c3ccccc3n2)n1` [GW857175]: the “%Inh” value amounted to 0%.

For `O=C1NC(=O)C(N2CCc3ccccc32)=C1c1ccccc1Cl` [SB-373598], the “%Inh” value is listed as 0%.

As for `O=C(Nc1n[nH]c2nc(-c3nccs3)c(Br)cc12)C1CC1` [SB-742251], the “%Inh” value was 21%.

Take `CCCc1ccc(S(=O)(=O)NC2CCN(c3ccnc(Nc4ccc(F)cc4)n3)C2)cc1` (stereo not shown) [GSK1379715]: the “%Inh” value was 17%.

On to `Fc1cccc(COc2nnc(-c3ccc4c(c3)CCO4)o2)c1`, for which the “%Inh” value is 0%.

In the case of `CS(=O)(=O)c1ccc(-c2c(-c3ncn[nH]3)sc(N3CCOCC3)c2C#N)cc1`, the “%Inh” value stood at 0%.

Consider `COc1ccc(CNC(=O)NC2CCN(c3ccnc(Nc4cc(OC)c(OC)c(OC)c4)n3)C2)cc1` (stereo not shown) [GSK1379748], for which the “%Inh” value is 31%.

In the case of `O=c1cc(N2CCOCC2)nc2n(Cc3cccc(Cl)c3Cl)ccn12` [GSK2286295], the “%Inh” value worked out at 0%.

For `Cc1ccccc1-n1cnc2c(N)ncnc21` [SKF-97510], the “%Inh” value came out at 0%.

Regarding `Cc1cccc(-c2nc(-c3ccc(S(C)(=O)=O)cc3)sc2-c2ccnc(NCCc3ccccc3)c2)c1`, the “%Inh” value was 23%.

In the case of `Cc1cccc(-c2nc(C)cc(Nc3ccncc3)n2)n1` [GSK257997], the “%Inh” value is on record as 0%.

For the compound `Cc1cc(-c2ccc3c(c2)CC[C@@H](N[C@@H](C)c2ccccc2)C3)cnc1N.Cl` [GW412617], the “%Inh” value was found to be 0%.

With `Cc1ccc(NC(=O)Nc2cc(C(C)(C)C)nn2-c2ccccc2)cc1` [GSK1014915], the “%Inh” value was found to be 0%.

Turning to `COc1cc2ncn(-c3cc(OCC4CCCO4)c(C(N)=O)s3)c2cc1OC` (stereo not shown) [GSK204607], the “%Inh” value was 11%.

Turning to `COc1cccc(NC(=O)NC2CCN(c3ccnc(Nc4ccc(F)cc4)n3)C2)c1` (stereo not shown) [GSK1379721], the “%Inh” value was 5%.

As for `CC1=C(C(=O)Nc2cc3cn[nH]c3cc2F)C(c2ccc(C(F)(F)F)cc2)CC(=O)N1` (stereo not shown) [GSK429286], the “%Inh” value is given as 0%.

Take `COc1ccc(C2=C(Nc3cccc(C(=O)O)c3)C(=O)NC2=O)cc1` [SB-390765]: the “%Inh” value amounted to 0%.

For the compound `COc1cc2ncnc(Nc3ccc4nc(-c5ccccc5)[nH]c4c3)c2cc1OC.Cl` [GW282450], the “%Inh” value amounted to 0%.

Consider `CN1C(=O)C(Nc2ccc(Cl)c(C(=O)O)c2)=C(c2ccc(Cl)cc2)C1=O` [SB-404290], for which the “%Inh” value was 12%.

As to `Cl.NC(=O)c1cccc(Nc2nccc(Nc3ccc(Oc4cccc(Cl)c4)c(Cl)c3)n2)c1` [GW659008], the “%Inh” value was found to be 0%.
